Reference: PubChem BioAssay
Calls of active or inactive are those of the source.

Assays:
[1] = test system: Human papillomavirus type 1a protein E7 (residues 44-93); assay: HPV1a E7 fragment binders on microarrays, primary screen, biochemical, small-molecule microarray, residues 44-93, 635 nm fluorescence (AID 1108); details: small-molecule microarray binding, fluorescence 635 nm; higher = more signal;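 further: E7 fragment applied at 1 µg/mL in TBST for 1 h at 4 C; score combines spot fluorescence with its signal to noise ratio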
[2] = modulators of HCV replicon luciferase signal, primary screen, HCV replication inhibitor project, Huh7 cells, luciferase reporter (AID 1109); details: 48 h, higher = more signal;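 further: huh7 hepatoma cells harbouring a luciferase neomycin HCV replicon reporter; luciferase luminescence as measure of HCV replicon replication; test concentration not given here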
[3] = target: Left-right determination factor 2 (Homo sapiens) (UniProt O00292); assay: LEFTY2 binders on small-molecule microarrays, primary screen, biochemical, small-molecule microarray, 635 nm fluorescence scan (AID 1110); details: LEFTY2 binding, higher = more signal
[4] = target: Calmodulin-1 (Homo sapiens) (UniProt P0DP23); assay: CALM1 binders on microarrays, EGTA buffer, profiling panel, biochemical, small-molecule microarray, Cy5-labelled CALM1 (AID 1111); details: Cy5-CALM1 binding fluorescence, higher = more signal;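 further: labelled calmodulin applied in Tris saline Tween buffer holding calcium plus EGTA and DTT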
[5] = target: Calmodulin-1 (Homo sapiens) (UniProt P0DP23); assay: calcium-bound CALM1 binders on microarrays, profiling panel, artefact control for SMM control-protein annotation, biochemical, small-molecule microarray, Cy5-labelled CALM1, plus calcium (AID 1112); details: Cy5-CALM1 binding fluorescence, higher = more signal;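 further: score merges spot fluorescence with signal to noise from triplicate slides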
[6] = small-molecule microarray binders of probe aWnt5a, primary screen, biochemical, biotinylated probe, 635/667 nm fluorescence (AID 1113); details: higher = more signal;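 further: score merges 667 nm fluorescence intensity with signal-to-noise per printed feature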
[7] = small-molecule microarray binders of probe aShh, primary screen, biochemical, biotinylated probe, 635/667 nm fluorescence (AID 1114); details: higher = more signal;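 further: probe is biotin-labelled aShh protein from a stem cell growth factor screen; measures binding of labelled protein to compounds printed on the slide; score merges feature fluorescence at 667 nm with signal-to-noise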
[8] = small-molecule microarray binders of probe aNog, primary screen, biochemical, biotinylated probe, 635/667 nm fluorescence (AID 1115); details: higher = more signal;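 further: probe is biotinylated aNog protein used at 0.15 µg/mL for 1 h at 4 C; z-score combines 667 nm fluorescence of each spot with its signal to noise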
[9] = target: Torsin-1A-interacting protein 1 (Homo sapiens) (UniProt Q5JTV8); assay: LAP1 binders from COS7 cell lysate, primary screen, small-molecule microarray, 635/667 nm fluorescence (AID 1116); details: COS7-hLAP1 lysate binding, 635 nm fluorescence, higher = more signal
[10] = target: Alpha-bungarotoxin (Bungarus multicinctus) (UniProt P60615); assay: alpha-bungarotoxin binders on microarray, profiling panel, artefact control for SMM control protein annotation, biochemical, small-molecule microarray, Alexa647 label, 635/667 nm fluorescence (AID 1117); details: alpha-BTX-A647 binding fluorescence, higher = more signal
[11] = target: Albumin (Bos taurus) (UniProt P02769); assay: bovine serum albumin binders on microarray, profiling panel, artefact control for SMM control protein annotation, biochemical, small-molecule microarray, Alexa647 label, 635/667 nm fluorescence (AID 1118); details: BSA-A647 binding, fluorescence 635 nm, higher = more signal;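 further: score merges 667 nm emission intensity and signal-to-noise per printed compound spot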
[12] = small-molecule microarray binders of probe aXIP, primary screen, biochemical, NeuroSMM set, 635/667 nm fluorescence (AID 1119); details: higher = more signal, called active from +8 up or from −8 down;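 further: probe is the protein aXip251-270 applied at 1 µg/mL to compound-printed slides; binding of probe to printed compounds measured as 667 nm fluorescence plus signal to noise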
[13] = small-molecule binders of probe aNOTCH3, primary screen, biochemical, small-molecule microarray, 635/667 nm fluorescence (AID 1120); details: higher = more signal;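 further: probe is a biotin-tagged antibody raised against NOTCH3 rather than NOTCH3 protein; score merges spot fluorescence near 667 nm with spot signal to noise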
[14] = small-molecule binders of probe aNOTCH2, primary screen, biochemical, small-molecule microarray, 635/667 nm fluorescence (AID 1121); details: higher = more signal;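 further: score merges feature fluorescence read at 667 nm with its signal to noise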
[15] = target: Carbonic anhydrase 2 (Homo sapiens) (UniProt P00918); assay: CAII small-molecule binders, profiling panel, biochemical, small-molecule microarray, Alexa647-labelled CAII (AID 1122); details: CAII-A647 binding fluorescence, higher = more signal
[16] = COS7 lysate on small-molecule microarray, probe aHis, 635 nm (AID 1123); details: COS7 cell lysate, fluorescence, higher = more signal;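 further: z-score combines 667nm fluorescence intensity with signal-to-noise per printed compound spot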
[17] = compound binding in COS7 lysate, probe aLAP1, primary screen, cell lysate, small-molecule microarray (AID 1124); details: probe aLAP1, fluorescence, higher = more signal;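 further: lysate comes from COS7 cells expressing LAP1 and is applied at 0.3 µg/mL; score merges spot fluorescence near 667 nm with signal-to-noise over triplicate slides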
[18] = test system: Sam68 (KHDRBS1); assay: Sam68 small-molecule binders, primary screen, biochemical, small-molecule microarray, 635 nm fluorescence (AID 1125); details: small-molecule microarray binding, higher = more signal;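 further: score merges 667 nm channel intensity with signal to noise over triplicate slides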
[19] = test system: Chordin-like protein 2 (CHRDL2); assay: CHRDL2 small-molecule binders, primary screen, biochemical, small-molecule microarray, 635 nm fluorescence (AID 1126); details: small-molecule microarray binding, fluorescence 635 nm; higher = more signal;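 further: printed compound slides probed with Chrdl2 protein at 4 µg/mL for 1 h at 4 C; score merges 667 nm emission intensity with signal to noise over three replicate slides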
[20] = target: Concanavalin-A (Canavalia ensiformis) (UniProt P02866); assay: ConA small-molecule binders, primary screen, artefact control for SMM control protein annotation, biochemical, small-molecule microarray, Alexa647 label, 635 nm (AID 1127); details: ConA-A647 binding fluorescence, higher = more signal;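 further: z combines 667 nm emission intensity with signal-to-noise across three replicate slides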
Chain of Concanavalin-A (Canavalia ensiformis) (P02866 whole entry, looked up): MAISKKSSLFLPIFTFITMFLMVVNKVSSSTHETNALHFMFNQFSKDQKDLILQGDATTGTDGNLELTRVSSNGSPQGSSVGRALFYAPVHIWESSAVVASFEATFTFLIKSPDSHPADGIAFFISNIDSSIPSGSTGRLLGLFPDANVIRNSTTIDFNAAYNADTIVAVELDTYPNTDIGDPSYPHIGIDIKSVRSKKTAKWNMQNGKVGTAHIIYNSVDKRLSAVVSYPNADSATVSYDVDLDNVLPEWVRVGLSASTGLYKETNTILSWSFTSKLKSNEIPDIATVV

Chain of Torsin-1A-interacting protein 1 (Homo sapiens) (Q5JTV8 whole entry, looked up): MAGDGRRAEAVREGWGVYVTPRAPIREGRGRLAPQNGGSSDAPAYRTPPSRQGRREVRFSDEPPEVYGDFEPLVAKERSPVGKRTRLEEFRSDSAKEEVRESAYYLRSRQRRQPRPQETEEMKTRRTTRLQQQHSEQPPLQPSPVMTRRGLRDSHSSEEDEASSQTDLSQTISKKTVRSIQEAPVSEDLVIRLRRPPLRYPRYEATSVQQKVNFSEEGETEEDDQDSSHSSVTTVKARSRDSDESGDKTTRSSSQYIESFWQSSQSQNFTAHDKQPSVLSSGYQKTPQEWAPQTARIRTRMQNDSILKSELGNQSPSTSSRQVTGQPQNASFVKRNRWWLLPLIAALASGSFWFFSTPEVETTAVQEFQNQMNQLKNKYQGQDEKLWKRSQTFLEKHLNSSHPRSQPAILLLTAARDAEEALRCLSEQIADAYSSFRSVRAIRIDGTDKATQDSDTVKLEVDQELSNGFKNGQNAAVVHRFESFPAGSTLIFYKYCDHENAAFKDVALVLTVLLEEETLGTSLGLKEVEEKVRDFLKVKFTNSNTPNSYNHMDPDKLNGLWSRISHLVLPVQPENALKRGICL
Chain of Left-right determination factor 2 (Homo sapiens) (O00292 whole entry, looked up): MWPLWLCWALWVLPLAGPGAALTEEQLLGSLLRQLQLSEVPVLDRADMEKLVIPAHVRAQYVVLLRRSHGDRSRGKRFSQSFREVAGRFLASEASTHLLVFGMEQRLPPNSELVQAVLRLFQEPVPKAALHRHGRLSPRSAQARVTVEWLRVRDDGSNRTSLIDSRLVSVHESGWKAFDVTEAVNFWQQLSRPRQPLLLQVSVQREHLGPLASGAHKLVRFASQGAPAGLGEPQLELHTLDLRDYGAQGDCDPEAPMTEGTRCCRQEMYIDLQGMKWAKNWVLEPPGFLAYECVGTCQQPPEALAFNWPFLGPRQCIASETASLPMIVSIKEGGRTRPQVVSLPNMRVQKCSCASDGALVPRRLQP
Chain of Alpha-bungarotoxin (Bungarus multicinctus) (P60615 whole entry, looked up): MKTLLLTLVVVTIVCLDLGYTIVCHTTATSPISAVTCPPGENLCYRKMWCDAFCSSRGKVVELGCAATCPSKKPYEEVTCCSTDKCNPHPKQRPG
Chain of Albumin (Bos taurus) (P02769 whole entry, looked up): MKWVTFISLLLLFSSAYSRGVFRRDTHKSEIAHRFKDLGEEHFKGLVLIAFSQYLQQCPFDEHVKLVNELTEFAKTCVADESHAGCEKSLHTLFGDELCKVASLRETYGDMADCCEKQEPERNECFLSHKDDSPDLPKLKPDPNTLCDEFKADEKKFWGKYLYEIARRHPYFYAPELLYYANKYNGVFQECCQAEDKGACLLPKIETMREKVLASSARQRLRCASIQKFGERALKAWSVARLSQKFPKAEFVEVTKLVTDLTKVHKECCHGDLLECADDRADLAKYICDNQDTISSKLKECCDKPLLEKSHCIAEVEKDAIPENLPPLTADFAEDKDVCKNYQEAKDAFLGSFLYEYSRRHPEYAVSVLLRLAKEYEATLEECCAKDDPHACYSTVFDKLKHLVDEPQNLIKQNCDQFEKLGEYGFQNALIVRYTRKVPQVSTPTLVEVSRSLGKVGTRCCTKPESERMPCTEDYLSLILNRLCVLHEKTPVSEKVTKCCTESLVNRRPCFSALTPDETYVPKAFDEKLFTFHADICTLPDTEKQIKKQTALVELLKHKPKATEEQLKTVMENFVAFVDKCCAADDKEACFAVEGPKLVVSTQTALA

SMILES | composite z-score [1] | z-score [2] | composite z-score [3] | composite z-score [4] | composite z-score [5] | composite z-score [6] | composite z-score [7] | composite z-score [8] | composite z-score [9] | composite z-score [10] | composite z-score [11] | composite Z-score [12] | composite z-score [13] | composite z-score [14] | composite z-score [15] | composite z-score [16] | composite z-score [17] | composite z-score [18] | composite z-score [19] | composite z-score [20]
COCCCNC(=O)[C@@]1(c2ccc([N+](=O)[O-])cc2)CC(=O)N(C(C)C)[C@@H]1c1ccc(CO)cc1 | -1.48 | 0.198 | -0.195 | -1.61 | -0.129 | 0.0559 | -0.211 | -0.261 | 1.94 | 1.88 | 0.224 | -0.786 (inactive) | -0.424 | -0.0282 | 0.729 | 0.198 | 1.25 | 0.353 | 0.454 | -1.5
COc1ccc([Si](C)(C)[C@H]2[C@H](CC(=O)N3CCC[C@H]3CO)O[C@@]3(C(=O)N(Cc4ccc(N5CCC5=O)cc4)c4ccccc43)[C@@H]2C)cc1 | 1.13 | -1.88 | 0.794 | 0.865 | 0.0623 | -0.0735 | -0.0709 | -0.484 | 1.53 | 1.79 | 0.669 | 0.156 (inactive) | -0.0182 | -0.147 | 0.474 | 2.24 | 0.568 | 1.3 | 1.25 | 1.13
CCCC=C(CCC)[C@@H](NC(=O)CCc1ccccc1)c1ccc(C(F)(F)F)cc1 | 1.36 | -1.51 | -0.203 | 1.58 | 1.03 | 0.451 | 0.93 | 0.555 | 1.11 | 1.23 | 0.964 | -0.1 (inactive) | 0.265 | -0.0095 | 0.58 | 2.82 | 0.0364 | 1.27 | -0.153 | 1.1
C=C[C@@H](C)[C@H](O)c1ccc(OCCO)cc1 | -0.355 | 0.27 | -2.31 | -0.912 | 0.521 | -0.262 | -0.289 | -0.446 | -0.73 | -1.16 | 0.189 | 0.0275 (inactive) | -0.529 | -0.206 | 0.799 | 0.28 | -0.343 | -0.885 | -0.49 | -1.01
O=C1N(CCS(=O)(=O)c2ccccc2)Cc2ccccc2[C@@H]2OC(c3ccc(OCCCO)cc3)=N[C@]12CCS(=O)(=O)c1ccccc1 | 1.48 | -0.0756 | 1.14 | 1.23 | -0.104 | 0.104 | 0.0898 | 0.445 | 1.72 | 0.821 | 0.0789 | 0.02 (inactive) | 0.128 | 0.123 | 0.628 | 2.98 | 0.638 | 1.31 | 1.15 | 1.11
C=C(C(=O)CC[C@H](OC(=O)c1ccccc1-c1ccccc1C(=O)O)c1ccccc1OCCO)C(C)C | 0.649 | -1.59 | 0.346 | -0.246 | -0.4 | -0.0573 | 0.108 | 0.0718 | 1.31 | 1.26 | 0.0198 | 0.292 (inactive) | -0.0035 | -0.176 | 0.52 | 0.559 | -0.0566 | 0.974 | 0.0958 | -0.138
